TGFb SMAD3 inh – inhibitors of TGF-b signaling | AID 588855 | HepG2 CAGA-GFP TGF-b/SMAD3 reporter, GFP fluorescence, 18 h; TGF-beta stimulated, 500 pg/mL final | Potency, µM (highest dose often 46.1 µM), for the others: at the top dose activity, negative = inhibition, most hits filed as inhibitors | 1.2% of 410,000 active; further: potency means the concentration at half of the fitted maximal effect; on the % scale 0 is the no-effect control and ±100 the full control effect; nearly all actives have a fitted effect of over 65% in size
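Inhibition was scored as loss of TGF-beta-induced (500 pg/mL final, 18 hours, 37 degrees C) GFP in HEPG2 cells carrying a CAGA-GFP reporter, in DMEM with 1% FBS. Well GFP was summed per cell; Activity was normalised to unstimulated and stimulated DMSO wells, then concentration-response fitting.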
TDP1 inh – TDP1 (human) enzyme inhibition. Q9NUW8. 0.28% of 350,000 active. AID 485290. Potency, µM (series often up to 130 µM), inactives show at the top dose activity change, negative = inhibition, most hits filed as inhibitors. recombinant TDP1, AlphaScreen DNA substrate cleavage; further: potency means the concentration at half of the fitted maximal effect; on the % scale 0 is the no-effect control and ±100 the full control effect; nearly all actives have a fitted effect of over 40% in size
Target sequence (Q9NUW8 whole entry, looked up): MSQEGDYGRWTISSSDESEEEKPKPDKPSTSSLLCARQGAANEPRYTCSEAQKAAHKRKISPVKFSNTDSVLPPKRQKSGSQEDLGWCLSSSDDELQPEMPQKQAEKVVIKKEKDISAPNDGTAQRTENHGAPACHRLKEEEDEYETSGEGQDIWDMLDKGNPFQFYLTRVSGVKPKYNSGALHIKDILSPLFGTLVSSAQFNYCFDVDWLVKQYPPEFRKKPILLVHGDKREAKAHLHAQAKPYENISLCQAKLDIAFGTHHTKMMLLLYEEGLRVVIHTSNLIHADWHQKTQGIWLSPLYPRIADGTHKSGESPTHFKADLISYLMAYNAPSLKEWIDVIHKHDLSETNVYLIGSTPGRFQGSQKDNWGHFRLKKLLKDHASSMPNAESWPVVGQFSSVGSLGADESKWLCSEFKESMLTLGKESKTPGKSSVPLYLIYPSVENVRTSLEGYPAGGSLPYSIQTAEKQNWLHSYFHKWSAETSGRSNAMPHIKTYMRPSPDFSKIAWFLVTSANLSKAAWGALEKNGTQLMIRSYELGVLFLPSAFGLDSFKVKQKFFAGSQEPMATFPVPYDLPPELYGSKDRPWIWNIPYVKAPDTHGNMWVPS
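AlphaScreen read-out: signal falls as enzyme removes the 3' tyrosine-FITC from a 5'-biotinylated DNA oligo (15 nM, 5 min, RT). Enzyme was E. coli-made recombinant Tdp1 at 1 nM, exposed to compound for 15 min beforehand; beads 10 ug/ml, 10 min.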
HepG2 tox – counter-screen for TGF-b inhibitors: cytotoxicity in HepG2 cells | HepG2 CAGA-GFP viability, ATP luminescence, 18 h | Potency, µM (doses to about 46.1 µM), without a hit: at the highest dose activity change, negative = cytotoxicity, most hits filed as cytotoxic | 0.76% of 410,000 active | AID 588856; further: potency means the concentration at half of the fitted maximal effect
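CellTiter-Glo luminescence gave cytotoxicity after 18 hours at 37 degrees C. The cells were HepG2 CAGA-GFP in 1% FBS DMEM, stimulated with 500 pg/mL TGF-beta after compound addition. %Activity was normalised to no-cell wells (complete cell-killing) and DMSO (no toxicity), and curves were fitted and classified.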
IL1B secr inh – inhibitors of inflammasome signaling (IL-1 beta secretion); THP-1 LPS/ATP IL-1B secretion, AlphaLISA, 16 h; stronger effect = lower value; activity change, % at 57.5 µM; 4.7% of 360,000 active; in the data active means activity change below about -50%; inconclusive means mostly about -30% to -49%; further: on the % scale 0 is the no-effect control and ±100 the full control effect
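Secreted IL-1B measured by AlphaLISA bead assay after 16 h compound exposure of THP-1 cells; compounds (final up to 57.5 uM) added 1 h before LPS (250 ng/mL) and ATP (1.25 mM) stimulation; lower signal means less secretion.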
TDP1 cell noCPT – qHTS for Inhibitors of human tyrosyl-DNA phosphodiesterase 1 (TDP1): qHTS in cells in absence of CPT | DT40 Tdp1-/- hTDP1 cells, no CPT, ATP luminescence, 48 h | AID 686978, 2013 | 15% of 420,000 active | Potency, µM (top dose mostly 46.2 µM), inactives show top-dose activity change, negative = growth inhibition, most hits filed as inhibitors; further: potency means the concentration at half of the fitted maximal effect; on the % scale 0 is the no-effect control and ±100 the full control effect; nearly all actives have a fitted effect of over 55% in size
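A cellular qHTS used chicken DT40 cells lacking endogenous Tdp1 but carrying stably transfected human TDP1. Compounds were applied without camptothecin, and cell growth kinetics were judged by ATP-dependent luminescence after ≥48 hr.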
TDP1 cell CPT – DT40-hTDP1 cell growth loss with CPT; 12% of 420,000 active; chicken DT40 Tdp1-/-;hTDP1 cells + 20 nM CPT, ATP luminescence, 48 h; AID 686979; Potency, µM (titrated, usually from 46.2 µM), without a hit: top-dose activity change, negative = growth inhibition, actives largely listed as inhibitors; further: potency means the concentration at half of the fitted maximal effect; on the % scale 0 is the no-effect control and ±100 the full control effect; nearly all actives have a fitted effect of over 55% in size
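Chicken DT40 Tdp1-/- cells stably complemented with human TDP1 were seeded at 400 cells/well in medium containing 20 nM camptothecin, exposed to pin-transferred compounds, and grown at 37 °C for at least 48 hr. Viability was read as ATP luminescence.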
* = called active by the depositor; ? = inconclusive; . = no result shown; ! = not active in a repeat; [ ] = dose if it differs, or a comment. The list is not random: actives were taken first. Their share in the collection is about 19%. Unless noted, the call rests on the fitted dose curve; in most records, active means well fitted curve in the direction sought with a large enough effect; inconclusive means small, poorly fitted or top-dose-only effect, or another doubt; inactive means no such curve, though single readings can be large; an effect the other way counts as inactive or inconclusive.

SMILES	TGFb SMAD3 inh	TDP1 inh	HepG2 tox	IL1B secr inh	TDP1 cell noCPT	TDP1 cell CPT
Cn1c(O)c(C=NCc2cccs2)c(=O)n(C)c1=O	-1%	5%	-3%	2	1%	?
COc1ccc2c(c1)C13CCCCC1C(C2)N(C)CC3 (stereo not drawn)	.	6%[56.1 µM]	.	.	.	.
O=C(O)CCCCC1SCC2NC(=O)NC21 (stereo not drawn)	-3%	24%	-8%	-56*	5%	5%
N#CC(C#N)=Cc1cccnc1	3%	0%	-4%	-86*	9.2µM*	9.2µM*
CN(C)C/C=C(/c1ccc(Br)cc1)c1cccnc1	40%	?	-4%	-20	12µM*	30µM*!
CCCCCCC(=O)c1c(O)n(-c2ccc(OC)cc2)c(=O)[nH]c1=O (tested in a mixture with another compound)	9%	5%	-5%	20	26µM*	-29%
COC(=O)/C=C\C(=O)N[C@@H]1CC[C@@]2(O)[C@H]3Cc4ccc(O)c5c4[C@@]2(CCN3CC2CC2)[C@@H]1O5	.	7%	.	.	?	?
COc1ccc(CCNC(=O)CCn2c(=O)oc3ccccc32)cc1	-3%	5%	-38%	2	-3%	-4%
COc1ccc(C(=O)N2CCC3(CC2)OCCO3)cc1	-3%	.	-1%	1	2%	-22%
S=C=Nc1cccc(C2(N3CCCCC3)CCCCC2)c1	14%	13%[56.1 µM]	-48%	-54*	16µM*	21µM*
O=C(CSc1nc2ccccc2c(=O)n1-c1ccc(F)c(Cl)c1)Nc1ccc2c(c1)CCC2	-6%	.	-15%	0	-19%	?
COc1ccc2[nH]c(C)c(CCNCc3cccnc3)c2c1	16%	5%	-2%	-5	10%	1%
Cc1cccc(NC(=O)C2CCCN(S(=O)(=O)c3ccc4c(c3)oc(=O)n4C)C2)c1 (stereo not drawn)	5%	1%	15%	-7	?	?
CCOC(=O)[C@]12Cc3cc(C)ccc3[C@H]1N(Cc1ccccc1)C(=O)c1ccccc12	10µM*	.	-21%	-3	15µM*	10µM*
Cc1ccc(NC(=O)c2cccn(Cc3ccccc3C)c2=O)c(C)c1	2%	0%	-6%	.	-23%	-11%
O=S(=O)(O)C(F)(F)C(F)(F)C(F)(F)C(F)(F)C(F)(F)C(F)(F)C(F)(F)C(F)(F)F	.	.	.	.	?	-21%[92.5 µM]
Cc1cc(NC(=O)CCl)nn1C	-4%	4%	-24%	-101*	15µM*	23µM*
CCOC(=O)c1ccc(N2CCN(c3ccccc3F)CC2)c(NC(=O)Nc2ccc(Cl)c(Cl)c2)c1	-5%	8%	-25%	.	1.3µM*	1.3µM*
[O-][Br+2]([O-])O	.	13%	.	.	.	.
CCOc1cccc(CNCCc2c(C)[nH]c3ccc(OC(F)(F)F)cc23)c1O	-9%	.	-1%	-98*	2.1µM*	2.9µM*
COc1ccccc1C1SCC(=O)Nc2c1c(C)nn2-c1cccc(C)c1 (stereo not drawn)	1%	6%	-10%	.	?	?
CC(C)C#N	.	3%	.	.	.	.
O=C1NC(=S)N(c2ccc(F)cc2)C(=O)/C1=C/c1ccccc1O	1%	.	0%	1	-12%	?
COc1ccccc1OCCCn1cc(C(=O)C2CC2)c2ccccc21	-1%	3%	-16%	12	?	?
CC(C)c1ccc(NC(=O)CN2C(=O)CN=C(c3ccccc3)c3ccccc32)cc1	-1%	2%	5%	.	?	-17%
SMILES	TGFb SMAD3 inh	TDP1 inh	HepG2 tox	IL1B secr inh	TDP1 cell noCPT	TDP1 cell CPT
C[n+]1c(-c2ccccc2)cc(-c2ccc(O)cc2)cc1-c1ccccc1	-16%	-1%	-12%	?	21µM*	18µM*
Cc1ccc(S(=O)(=O)N2CN3CCN(C3)C2)cc1	-5%	2%	1%	0	?	16µM*
COc1cc(/C=C/[N+](=O)[O-])ccc1O	?	5%	-51%	-65*	9.2µM*	8.2µM*
O=C(NCNC(=O)N[C@H]1C(=O)NC(=O)N1CO)N[C@H]1C(=O)NC(=O)N1CO	.	3%[21 µM]	.	.	.	.
CCC1=Nc2cc(C(=O)N3CCC4(CC3)OCCO4)ccc2Sc2ccc(Br)cc21	9%	6%	3%	-20	?	?
C[C@@H]1CC[C@H]2[C@@H](C)C(=O)O[C@@H]3OC4(C)CC[C@@H]1[C@]32OO4	.	9%	.	.	.	.
CC(C)[C@@]1(NC(=O)[C@@H]2C[C@@H]3c4cccc5[nH]cc(c45)C[C@H]3N(C)C2)O[C@@]2(O)[C@@H]3CCCN3C(=O)[C@H](Cc3ccccc3)N2C1=O	-3%	4%	8%	0	19µM*!	27µM*!
Cc1ccnc(NC(=O)CCCc2ccc(N(CCCl)CCCl)cc2)n1	5%	.	-6%	3	0.58µM*	0.23µM*
Fc1ccc(CCNCc2ccc(Br)cc2)cc1	-28%	-4%	-65%	-68*	?	?
CN(C)c1ccc(/C=C/c2ccnc3c(O)cccc23)cc1	-1%	.	-4%	.	10µM*	-98%
S=c1[nH]nc(-c2ccc3ccccc3n2)n1-c1ccc2c(c1)OCCO2	4%	.	9%	32	?	-6%
Cn1ccc(NC(=O)CCl)n1	-11%	5%	-30%	-102*	?	?
Cc1ccc2nc(N)[nH]c(=O)c2c1Sc1ccncc1	.	.	.	.	0.38µM*	?
O=C(Nc1ccccc1)OC1CN=C(N[N+](=O)[O-])NC1 (stereo not drawn)	2%	5%	3%	6	-2%	-20%
O=C(c1cc(C(=O)NCc2ccccc2)c(=O)n(Cc2ccccc2)c1)c1cc(Br)ccc1O	?	3%	-37%	-1	26µM*	?
N#Cc1ncc(N=Cc2ccc(N(CCCl)CCCl)cc2)s1	5%	.	-21%	2	12µM*	10µM*
S=C(c1ccc(Cl)cc1)N1CCOCC1	16%	2%	5%	3	-4%	?

High-throughput results deposited in PubChem BioAssay by National Center for Advancing Translational Sciences (NCATS).
